This note sets out measurements from PubChem BioAssay (EPA / NIEHS).

The source made the active and inactive calls. How the source made its calls: active means hit-call score of the fitted dose curve at least 0.9, where 1 is the maximum; inactive means score below 0.9.

Common to all, as to details: mRNA level, 48 h; actives raise or lower the signal
Read-out in experiment [1]: Glutamate-cysteine ligase catalytic (GCLC), GCLC (gene 2729)
Briefly: LTEA_HepaRG_GCLC: Life Technologies and Expression Analysis (LTEA) Assay for Glutamate-cysteine ligase catalytic (GCLC) using HepaRG (AID 2283498). In outline:
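Differentiated HepaRG cells exposed 48 h in serum-free induction medium, eight-point half-log series topping at 100 uM in 0.5% DMSO, duplicates. GCLC mRNA by qRT-PCR normalized to ACTB, GAPDH and POLR2A, fitted bidirectionally versus DMSO.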

Read-out in experiment [2]: growth arrest and DNA damage 45 (GADD45G), GADD45G (gene 10912)
The experiment in a line: LTEA_HepaRG_GADD45G: Life Technologies and Expression Analysis (LTEA) Assay for growth arrest and DNA damage 45 (GADD45G) using HepaRG (AID 2283499). In short, it runs like this:
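Gain or loss of GADD45G mRNA, quantified by TaqMan qRT-PCR against three housekeeping genes, is fitted in both directions relative to 0.5% DMSO. Human HepaRG cultures receive test chemical for 48 h at up to 100 uM.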

Read-out in experiment [3]: Glutamate-cysteine ligase regulatory (GCLM), GCLM (gene 2730)
The experiment in a line: LTEA_HepaRG_GCLM: Life Technologies and Expression Analysis (LTEA) Assay for Glutamate-cysteine ligase regulatory (GCLM) using HepaRG (AID 2283500). In outline: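 Differentiated HepaRG cells exposed 48 h in serum-free induction medium to eight half-log concentrations up to 100 uM (0.5% DMSO). GCLM mRNA by TaqMan qRT-PCR, normalized to ACTB, GAPDH and POLR2A; bidirectional fit versus DMSO.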

Read-out in experiment [4]: Glutathione S-transferase M3 (GSTM3), GSTM3 (gene 2947)
The experiment in a line: LTEA_HepaRG_GSTM3: Life Technologies and Expression Analysis (LTEA) Assay for Glutathione S-transferase M3 (GSTM3) using HepaRG (AID 2283501). In outline:
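HepaRG, plated 48 h, then serum-free induction medium; test chemical 48 h, duplicate; 100 uM top, half-log x8, 0.5% DMSO. Read-out: GSTM3 mRNA (TaqMan qRT-PCR, Fluidigm array). Bidirectional fit vs DMSO.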

Read-out in experiment [5]: Heat shock 70 kDa protein 1 (HSPA1A), gene 3303
The experiment in a line: LTEA_HepaRG_HSPA1A: Life Technologies and Expression Analysis (LTEA) Assay for Heat shock 70 kDa protein 1 (HSPA1A) using HepaRG (AID 2283502). In outline: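 Human HepaRG cells in serum-free induction medium were exposed in duplicate for 48 h to 8 half-log concentrations, highest 100 uM, in 0.5% DMSO. HSPA1A mRNA read by TaqMan qRT-PCR, normalized to ACTB, GAPDH, POLR2A, fitted bidirectionally against DMSO.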

Read-out in experiment [6]: Hypoxia-inducible factor 1-alpha (Homo sapiens) (UniProt Q16665)
The experiment in a line: LTEA_HepaRG_HIF1A: Life Technologies and Expression Analysis (LTEA) Assay for Hypoxia-inducible factor 1 (HIF1A) Trancription factor using HepaRG (AID 2283503). In short, it runs like this: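 Differentiated HepaRG cells in serum-free induction medium exposed 48 h, in duplicate, to 8-point half-log series from 100 uM in 0.5% DMSO. HIF1A mRNA measured by TaqMan qRT-PCR, normalized to ACTB/GAPDH/POLR2A, fitted bidirectionally versus DMSO.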

Read-out in experiment [7]: 3-Hydroxy-3-Methylglutaryl-CoA Synthase 2 (HMGCS2), HMGCS2 (gene 3158)
Briefly: LTEA_HepaRG_HMGCS2: Life Technologies and Expression Analysis (LTEA) Assay for 3-Hydroxy-3-Methylglutaryl-CoA Synthase 2 (HMGCS2) using HepaRG (AID 2283504). In short, it runs like this: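 HepaRG, plated 48 h then switched to serum-free induction media; cmpd 8-pt, max 100 uM, 1/2-log, 0.5% DMSO, n=2, 48 h. HMGCS2 mRNA by Fluidigm TaqMan qRT-PCR, ACTB/GAPDH/POLR2A norm; bidirectional fit vs DMSO.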

Read-out in another experiment: HGF (gene 3082)
The experiment in a line: LTEA_HepaRG_HGF: Life Technologies and Expression Analysis (LTEA) Assay for Hepatocyte Growth Facto (HGF) using HepaRG (AID 2283505). In outline:
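Read-out is HGF transcript level by qRT-PCR, normalized to three housekeeping genes, fitted bidirectionally against 0.5% DMSO vehicle. Human HepaRG cells received test chemicals for 48 h at up to 100 uM.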

Read-out in experiment [8]: Insulin Like Growth Factor 1 (IGF1), IGF1 (gene 3479)
The experiment in a line: LTEA_HepaRG_IGF1: Life Technologies and Expression Analysis (LTEA) Assay for Insulin Like Growth Factor 1 (IGF1) using HepaRG (AID 2283506). In short, it runs like this:
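Differentiated HepaRG cells in serum-free induction medium, exposed 48 h in duplicate to 8 half-log concentrations up to 100 uM in 0.5% DMSO. IGF1 mRNA by Fluidigm qRT-PCR, normalised to ACTB, GAPDH and POLR2A.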

Read-out in experiment [9]: Intercellular Adhesion Molecule 1 (ICAM1), ICAM1 (gene 3383)
The experiment in a line: LTEA_HepaRG_ICAM1: Life Technologies and Expression Analysis (LTEA) Assay for Intercellular Adhesion Molecule 1 (ICAM1) using HepaRG (AID 2283507). In short, it runs like this: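 Readout is qRT-PCR mRNA level, normalized to three housekeeping genes and fitted bidirectionally against 0.5% DMSO vehicle. Human HepaRG cultures received compound for 48 h, top concentration 100 uM with half-log dilutions.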

Read-out in experiment [10]: Insulin-like growth factor-binding protein 1 (IGFBP1), IGFBP1 (gene 3484)
The experiment in a line: LTEA_HepaRG_IGFBP1: Life Technologies and Expression Analysis (LTEA) Assay for Insulin-like growth factor-binding protein 1 (IGFBP1) using HepaRG (AID 2283508). In short, it runs like this: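 Thawed HepaRG cells are plated for 48 h, switched to serum-free induction medium, then dosed in duplicate for another 48 h (100 uM top, half-log steps). Lysates in RLT go to qRT-PCR, and gain or loss of signal is fitted relative to vehicle.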

Read-out in experiment [11]: Interleukin 6 (IL6), IL6 (gene 3569)
The experiment in a line: LTEA_HepaRG_IL6: Life Technologies and Expression Analysis (LTEA) Assay for Interleukin 6 (IL6) using HepaRG (AID 2283509). In short, it runs like this:
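HepaRG cells exposed in duplicate for 48 h to eight half-log concentrations, top 100 uM, in 0.5% DMSO serum-free induction medium. mRNA measured by qRT-PCR, normalized to ACTB, GAPDH and POLR2A. Bidirectional fit versus DMSO.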

Read-out in experiment [12]: Interleukin 6 Receptor (IL6R), IL6R (gene 3570)
Briefly: LTEA_HepaRG_IL6R: Life Technologies and Expression Analysis (LTEA) Assay for Interleukin 6 Receptor (IL6R) using HepaRG (AID 2283510).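 On AC50: TaqMan qRT-PCR signal normalized to ACTB GAPDH and POLR2A housekeeping genes.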 In short, it runs like this:
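Differentiated HepaRG cells, plated 48 h, then exposed in duplicate for 48 h in serum-free induction medium to 8 half-log concentrations (top 100 uM, 0.5% DMSO). IL6R mRNA measured by TaqMan qRT-PCR, normalized to ACTB/GAPDH/POLR2A; bidirectional fit vs DMSO.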

Read-out in experiment [13]: Potassium channel subfamily K member 1 (KCNK1), KCNK1 (gene 3775)
The experiment in a line: LTEA_HepaRG_KCNK1: Life Technologies and Expression Analysis (LTEA) Assay for Potassium channel subfamily K member 1 (KCNK1) using HepaRG (AID 2283511). In outline: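 Differentiated HepaRG cells, 48 h exposure in serum-free induction medium with 0.5% DMSO; 8 concentrations, half-log from 100 uM, duplicate. KCNK1 mRNA by qRT-PCR, normalized to ACTB, GAPDH, POLR2A; bidirectional fit vs DMSO.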

Read-out in experiment [14]: Keratin 19 (KRT19), KRT19 (gene 3880)
The experiment in a line: LTEA_HepaRG_KRT19: Life Technologies and Expression Analysis (LTEA) Assay for Keratin 19 (KRT19) using HepaRG (AID 2283512). In short, it runs like this:
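KRT19 transcript levels, measured by Fluidigm qRT-PCR against three housekeeping genes, are fitted for gain or loss of signal relative to DMSO. Human HepaRG cells receive test chemicals (top 100 uM, half-log steps, 0.5% DMSO) for 48 hours.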

Read-out in experiment [15]: JUN Transcription Factor, JUN (gene 3725)
Briefly: LTEA_HepaRG_JUN: Life Technologies and Expression Analysis (LTEA) Assay for JUN Transcription Factor using HepaRG (AID 2283513). In short, it runs like this: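 HepaRG cells, 48 h post-plating, exposed 48 h in serum-free induction medium to 8-point half-log series (top 100 uM, 0.5% DMSO), duplicate; mRNA by qRT-PCR (TaqMan, Fluidigm), normalized to ACTB/GAPDH/POLR2A; bidirectional fit vs DMSO.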

Read-out in experiment [16]: Lipase C (LIPC), LIPC (gene 3990)
Briefly: LTEA_HepaRG_LIPC: Life Technologies and Expression Analysis (LTEA) Assay for Lipase C (LIPC) using HepaRG (AID 2283514). In short, it runs like this:
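HepaRG cells, 48 h after plating, treated in duplicate for 48 h in serum-free induction medium over 8 half-log concentrations from 100 uM, 0.5% DMSO. LIPC mRNA by TaqMan qRT-PCR normalized to ACTB/GAPDH/POLR2A; bidirectional fit versus DMSO.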

Read-out in experiment [17]: Lipoprotein lipase (LPL), LPL (gene 4023)
Briefly: LTEA_HepaRG_LPL: Life Technologies and Expression Analysis (LTEA) Assay for Lipoprotein lipase (LPL) using HepaRG (AID 2283515). In short, it runs like this:
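Differentiated HepaRG cells, plated 48 h, then exposed 48 h in serum-free induction medium to 8 concentrations (top 100 uM, half-log steps) in 0.5% DMSO, duplicate. LPL mRNA measured by qRT-PCR, normalized to ACTB, GAPDH and POLR2A.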

Read-out in experiment [18]: MicroRNA 122 (MIR122), gene 406906
The experiment in a line: LTEA_HepaRG_MIR122: Life Technologies and Expression Analysis (LTEA) Assay for MicroRNA 122 (MIR122) using HepaRG (AID 2283516). Further: the transcript read is the microRNA miR-122. In outline: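 Differentiated human HepaRG cells in serum-free induction medium exposed 48 h to 8 half-log concentrations from 100 uM in 0.5% DMSO, duplicate. MIR122 quantified by Fluidigm TaqMan qRT-PCR, normalised to ACTB, GAPDH, POLR2A; fold change fitted bidirectionally versus DMSO.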

Read-out in experiment [19]: matrix metalloproteinase-10 (MMP10), MMP10 (gene 4319)
The experiment in a line: LTEA_HepaRG_MMP10: Life Technologies and Expression Analysis (LTEA) Assay for matrix metalloproteinase-10 (MMP10) using HepaRG (AID 2283517). In outline:
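Differentiated HepaRG cells in serum-free induction medium exposed 48 h in duplicate to 8-point half-log series up to 100 uM in 0.5% DMSO. mRNA quantified by qRT-PCR, normalised to ACTB, GAPDH, POLR2A; bidirectional fit versus DMSO.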

Sequence of Hypoxia-inducible factor 1-alpha (Homo sapiens) (Q16665 whole entry, looked up): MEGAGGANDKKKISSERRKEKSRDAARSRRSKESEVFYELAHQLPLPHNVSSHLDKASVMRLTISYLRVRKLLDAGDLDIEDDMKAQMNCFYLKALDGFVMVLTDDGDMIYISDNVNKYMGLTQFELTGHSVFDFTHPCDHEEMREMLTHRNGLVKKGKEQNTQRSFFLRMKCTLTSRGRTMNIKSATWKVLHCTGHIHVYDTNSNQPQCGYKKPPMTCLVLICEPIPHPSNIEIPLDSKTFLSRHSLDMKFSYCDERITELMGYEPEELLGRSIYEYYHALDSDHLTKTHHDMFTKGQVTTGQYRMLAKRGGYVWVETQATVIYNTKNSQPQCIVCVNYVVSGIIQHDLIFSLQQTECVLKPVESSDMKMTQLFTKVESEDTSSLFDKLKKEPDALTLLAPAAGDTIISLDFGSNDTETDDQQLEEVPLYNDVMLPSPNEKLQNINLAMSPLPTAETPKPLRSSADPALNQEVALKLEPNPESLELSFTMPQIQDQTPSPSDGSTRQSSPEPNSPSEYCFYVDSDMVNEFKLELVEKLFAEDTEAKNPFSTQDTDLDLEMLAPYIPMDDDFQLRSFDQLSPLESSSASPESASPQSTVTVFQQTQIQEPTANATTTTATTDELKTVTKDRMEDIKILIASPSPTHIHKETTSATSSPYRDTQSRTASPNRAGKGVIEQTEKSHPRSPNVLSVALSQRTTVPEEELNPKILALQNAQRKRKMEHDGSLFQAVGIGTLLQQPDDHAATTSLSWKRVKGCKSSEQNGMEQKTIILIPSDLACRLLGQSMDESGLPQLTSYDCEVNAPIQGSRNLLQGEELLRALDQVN

On to `CCCCCCCCCCCCc1cccc(S(=O)(=O)O)c1`, for which the compound was classed as inactive (in [1]; in experiment [2]; in [3]; in [4]; with HGF (gene 3082); in experiment [8]). The result in experiment [9], in experiment [10], in [11], in [12], in experiment [13] and in [15] was inactive. The call in experiment [16], in experiment [18] and in experiment [19] was inactive. The AC50 in experiment [5] is 59.4 µM (active); in [6], 16.5 µM (active); in [7] it was 37.9 µM (active); in experiment [14], 76.1 µM (active); in experiment [17], 8.93 µM (active).
In the case of `O=C(N[C@H]1CN2CCC1CC2)c1ccc2c(c1)OCCO2`, the compound was called inactive in experiment [1], in experiment [2], in experiment [4], in experiment [5], in experiment [6] and in experiment [7]. In addition, the call (with HGF (gene 3082); in experiment [8]; in [9]; in experiment [10]; in experiment [11]; in experiment [13]) was inactive. Further, the result in experiment [14], in experiment [15], in [16], in experiment [17], in experiment [18] and in experiment [19] was inactive. Besides, the AC50 was 112 nM (active) in experiment [3] and 12.2 µM (active) in experiment [12].
Take `CN(C)C(=S)S`: the result in experiment [1], in experiment [2], in experiment [3], in experiment [4], in experiment [5] and in [6] was inactive. For the same compound, the compound was classed as inactive (in [7]; with HGF (gene 3082); in experiment [8]; in experiment [9]; in experiment [10]; in experiment [11]). Besides, the result in experiment [12], in [13], in [14], in experiment [15], in [16] and in experiment [17] was inactive. The call in [18] and in experiment [19] was inactive.
`Oc1c(Cl)cc(Cl)cc1Cl`: the call in experiment [1], in [2], in experiment [3], in [4], in experiment [5] and in experiment [6] was inactive. Moreover, the compound was called inactive in experiment [7], in experiment [8], in experiment [9], in experiment [10], in [11] and in experiment [12]. The result in experiment [13], in experiment [14], in experiment [15], in experiment [16], in [17] and in [18] was inactive. For the same compound, the compound was called inactive in [19].

For orientation: AC50 means the midpoint of the concentration-response curve, whichever way the signal moves.
